According to PubChem BioAssay (EPA / NIEHS):
The source made the active and inactive calls. How the source made its calls: active means hit-call score of the fitted dose curve at least 0.9, where 1 is the maximum; inactive means score below 0.9.

Tests used:
Conditions in all cases: mRNA level, 48 h; actives raise or lower the signal
[1] = read-out: Lipoprotein lipase (LPL), LPL (gene 4023); assay: LTEA_HepaRG_LPL: Life Technologies and Expression Analysis (LTEA) Assay for Lipoprotein lipase (LPL) using HepaRG (AID 2283515)
In short: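 Differentiated human HepaRG cells in serum-free induction medium were exposed in duplicate for 48 h to eight half-log concentrations (top 100 uM) in 0.5% DMSO. LPL mRNA was quantified by TaqMan qRT-PCR, normalized to ACTB, GAPDH and POLR2A.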

[2] = read-out: matrix metalloproteinase-10 (MMP10), MMP10 (gene 4319); assay: LTEA_HepaRG_MMP10: Life Technologies and Expression Analysis (LTEA) Assay for matrix metalloproteinase-10 (MMP10) using HepaRG (AID 2283517)
In short: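 HepaRG, collagen I, ~100,000 cells/well; serum-free induction medium; 48 h exposure, duplicate, 8-pt half-log to 100 uM, 0.5% DMSO. Readout: TaqMan qRT-PCR, normalized to ACTB/GAPDH/POLR2A; bidirectional fit vs DMSO.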

[3] = read-out: MYC, MYC (gene 4609); assay: LTEA_HepaRG_MYC: Life Technologies and Expression Analysis (LTEA) Assay for MYC using HepaRG (AID 2283518)
In short: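 Differentiated HepaRG cells exposed 48 h in serum-free induction medium to 8 concentrations (top 100 uM, half-log steps; 0.5% DMSO), duplicate. MYC mRNA measured by Fluidigm qRT-PCR, normalized to ACTB, GAPDH, POLR2A; bidirectional fit versus DMSO.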

[4] = read-out: matrix metalloproteinase-3 (MMP3), MMP3 (gene 4314); assay: LTEA_HepaRG_MMP3: Life Technologies and Expression Analysis (LTEA) Assay for matrix metalloproteinase-3 (MMP3) using HepaRG (AID 2283519)
In short: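 Differentiated human HepaRG cells, plated 48 h on collagen I, were exposed in duplicate for 48 h in serum-free induction medium to eight half-log concentrations up to 100 uM in 0.5% DMSO. MMP3 mRNA was quantified by TaqMan qRT-PCR, normalised to ACTB, GAPDH and POLR2A.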

[5] = read-out: Paternally Expressed 10 (PEG10), PEG10 (gene 23089); assay: LTEA_HepaRG_PEG10: Life Technologies and Expression Analysis (LTEA) Assay for Paternally Expressed 10 (PEG10) using HepaRG (AID 2283520)
In short: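 HepaRG, 48 h post-plating → serum-free induction medium → 48 h chemical exposure (duplicate, 8-pt, max 100 uM, half-log, 0.5% DMSO) → lysis in RLT → TaqMan qRT-PCR for PEG10, ACTB/GAPDH/POLR2A normalisation.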

[6] = read-out: Protein phosphatase 2A (PPP2R4), PTPA (gene 5524); assay: LTEA_HepaRG_PPP2R4: Life Technologies and Expression Analysis (LTEA) Assay for Protein phosphatase 2A (PPP2R4) using HepaRG (AID 2283522)
In short: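 Readout is PPP2R4 transcript level by microfluidic qRT-PCR after 48 h chemical treatment of human HepaRG liver cells. Concentrations spanned 100 uM downward in half-log steps; gain or loss of signal was fitted relative to DMSO.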

[7] = read-out: Phosphatase and tensin (PTEN), PTEN (gene 5728); assay: LTEA_HepaRG_PTEN: Life Technologies and Expression Analysis (LTEA) Assay for Phosphatase and tensin (PTEN) using HepaRG (AID 2283523)
In short: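 Differentiated human HepaRG cells, plated 48 h then switched to serum-free induction medium, were exposed in duplicate for 48 h to eight half-log concentrations up to 100 uM in 0.5% DMSO. PTEN mRNA measured by TaqMan qRT-PCR, normalized to ACTB/GAPDH/POLR2A, bidirectional fit versus DMSO.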

[8] = read-out: solute carrier (SLC22A1), SLC22A1 (gene 6580); assay: LTEA_HepaRG_SLC22A1: Life Technologies and Expression Analysis (LTEA) Assay for solute carrier (SLC22A1) using HepaRG (AID 2283524)
In short: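 Human HepaRG cells were plated 48 h, switched to serum-free induction medium, then exposed in duplicate for 48 h to 8-point half-log series from 100 uM in 0.5% DMSO. SLC22A1 mRNA measured by qRT-PCR, normalized to ACTB/GAPDH/POLR2A, fitted bidirectionally versus DMSO.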

[9] = read-out: Pyruvate Dehydrogenase Kinase 4 (PDK4), PDK4 (gene 5166); assay: LTEA_HepaRG_PDK4: Life Technologies and Expression Analysis (LTEA) Assay for Pyruvate Dehydrogenase Kinase 4 (PDK4) using HepaRG (AID 2283525)
In short: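 Differentiated human HepaRG cells, pre-cultured 48 h, were exposed in duplicate for 48 h in serum-free induction medium to eight half-log concentrations up to 100 uM in 0.5% DMSO. PDK4 mRNA was quantified by qRT-PCR, normalized to ACTB, GAPDH and POLR2A, bidirectional fitting versus DMSO.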

[10] = read-out: NAD(P)H dehydrogenase [quinone] 1 (NQO1), NQO1 (gene 1728); assay: LTEA_HepaRG_NQO1: Life Technologies and Expression Analysis (LTEA) Assay for NAD(P)H dehydrogenase [quinone] 1 (NQO1) using HepaRG (AID 2283526)
In short: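 HepaRG, 48 h post-plating → serum-free induction medium → test chemical 48 h (duplicate, 100 uM top, half-log x8, 0.5% DMSO) → RNA isolation → qRT-PCR, ACTB/GAPDH/POLR2A normalization; bidirectional curve fit vs DMSO baseline.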

[11] = read-out: Nuclear factor erythroid 2-related factor 2 (Homo sapiens) (UniProt Q16236); assay: LTEA_HepaRG_NFE2L2: Life Technologies and Expression Analysis (LTEA) Assay for Nuclear factor erythroid 2-related factor 2 (NFE2L2) Transcription Factor using HepaRG (AID 2283527);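 further: TaqMan qRT-PCR transcript level normalised to ACTB GAPDH and POLR2A housekeeping genes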
In short: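 Differentiated human HepaRG cells in serum-free induction medium were exposed for 48 h to eight concentrations (top 100 uM, half-log dilutions, 0.5% DMSO), in duplicate. NFE2L2 mRNA was quantified by TaqMan qRT-PCR, normalized to ACTB, GAPDH and POLR2A, with bidirectional fitting versus DMSO.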

[12] = read-out: succinate dehydrogenase complex iron sulfur subunit B (SDHB), SDHB (gene 6390); assay: LTEA_HepaRG_SDHB: Life Technologies and Expression Analysis (LTEA) Assay for succinate dehydrogenase complex iron sulfur subunit B (SDHB) using HepaRG (AID 2283528)
In short: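 HepaRG cells (~100,000/well, plated 48 h) exposed in duplicate for 48 h in serum-free induction medium to 8-point half-log series from 100 uM in 0.5% DMSO; mRNA by qRT-PCR normalised to ACTB, GAPDH, POLR2A; bidirectional fit versus DMSO.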

[13] = read-out: Signal transducer and activator of transcription 3 (Homo sapiens) (UniProt P40763); assay: LTEA_HepaRG_STAT3: Life Technologies and Expression Analysis (LTEA) Assay for Signal transducer and activator of transcription (STAT3) using HepaRG (AID 2283529)
In short: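 Differentiated human HepaRG cells in serum-free induction medium were exposed in duplicate for 48 h to eight half-log concentrations up to 100 uM in 0.5% DMSO. STAT3 mRNA was quantified by TaqMan qRT-PCR, normalized to ACTB, GAPDH and POLR2A, and fitted bidirectionally against DMSO.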

[14] = read-out: solute carrier (SLCO1B1), SLCO1B1 (gene 10599); assay: LTEA_HepaRG_SLCO1B1: Life Technologies and Expression Analysis (LTEA) Assay for solute carrier (SLCO1B1) using HepaRG (AID 2283530)
In short: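 Differentiated human HepaRG cells were exposed for 48 h in serum-free induction medium to eight half-log concentrations, top 100 uM, in 0.5% DMSO. SLCO1B1 mRNA was measured by qRT-PCR, normalized to ACTB, GAPDH and POLR2A, and fitted bidirectionally against DMSO.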

[15] = read-out: Transforming Growth Factor (TGFA), TGFA (gene 7039); assay: LTEA_HepaRG_TGFA: Life Technologies and Expression Analysis (LTEA) Assay for Transforming Growth Factor (TGFA) using HepaRG (AID 2283532)
In short: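 Differentiated human HepaRG cells, plated 48 h then switched to serum-free induction medium, were exposed in duplicate for 48 h to 8-point half-log series from 100 uM in 0.5% DMSO. TGFA mRNA measured by qRT-PCR, normalized to ACTB/GAPDH/POLR2A, bidirectional fit versus DMSO.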

[16] = read-out: Transforming Growth Factor (TGFB1), TGFB1 (gene 7040); assay: LTEA_HepaRG_TGFB1: Life Technologies and Expression Analysis (LTEA) Assay for Transforming Growth Factor (TGFB1) Transporter using HepaRG (AID 2283533)
In short: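 Differentiated HepaRG cells exposed 48 hr in serum-free induction medium to eight half-log concentrations up to 100 uM (0.5% DMSO), duplicate; TGFB1 mRNA by TaqMan qRT-PCR normalised to ACTB, GAPDH, POLR2A; bidirectional fit against DMSO.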

[17] = read-out: TIMP1, TIMP1 (gene 7076); assay: LTEA_HepaRG_TIMP1: Life Technologies and Expression Analysis (LTEA) Assay for TIMP1 using HepaRG (AID 2283534);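 further: TaqMan qRT-PCR signal normalized to ACTB GAPDH and POLR2A housekeeping genes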
In short: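 Differentiated HepaRG cells exposed 48 h in serum-free induction medium, duplicates, eight half-log concentrations from 100 uM in 0.5% DMSO. TIMP1 mRNA by qRT-PCR normalized to ACTB, GAPDH, POLR2A; bidirectional fitting against DMSO.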

[18] = read-out: MicroRNA 122 (MIR122), gene 406906; assay: LTEA_HepaRG_MIR122: Life Technologies and Expression Analysis (LTEA) Assay for MicroRNA 122 (MIR122) using HepaRG (AID 2283516); further: the transcript read is the microRNA miR-122
In short: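 HepaRG plated 48 h, switched to serum-free induction medium, then treated in duplicate for 48 h (100 uM top, half-log steps, 0.5% DMSO vehicle). RNA isolated, qRT-PCR performed, concentration-response fitted both directions relative to DMSO.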

[19] = read-out: Nuclear factor NF-kappa-B p105 subunit (Homo sapiens) (UniProt P19838); assay: LTEA_HepaRG_NFKB1: Life Technologies and Expression Analysis (LTEA) Assay for Nuclear Factor Kappa B Subunit 1 (NFKB1) using HepaRG (AID 2283521);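 further: TaqMan qRT-PCR transcript normalised to ACTB GAPDH and POLR2A housekeeping genes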
In short: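 Differentiated human HepaRG cells in serum-free induction medium with 0.5% DMSO were exposed for 48 h to eight half-log concentrations, top 100 uM, in duplicate. NFKB1 mRNA measured by Fluidigm TaqMan qRT-PCR, normalised to ACTB, GAPDH and POLR2A; bidirectional fit versus DMSO.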

Chain of Nuclear factor erythroid 2-related factor 2 (Homo sapiens) (Q16236 whole entry, looked up): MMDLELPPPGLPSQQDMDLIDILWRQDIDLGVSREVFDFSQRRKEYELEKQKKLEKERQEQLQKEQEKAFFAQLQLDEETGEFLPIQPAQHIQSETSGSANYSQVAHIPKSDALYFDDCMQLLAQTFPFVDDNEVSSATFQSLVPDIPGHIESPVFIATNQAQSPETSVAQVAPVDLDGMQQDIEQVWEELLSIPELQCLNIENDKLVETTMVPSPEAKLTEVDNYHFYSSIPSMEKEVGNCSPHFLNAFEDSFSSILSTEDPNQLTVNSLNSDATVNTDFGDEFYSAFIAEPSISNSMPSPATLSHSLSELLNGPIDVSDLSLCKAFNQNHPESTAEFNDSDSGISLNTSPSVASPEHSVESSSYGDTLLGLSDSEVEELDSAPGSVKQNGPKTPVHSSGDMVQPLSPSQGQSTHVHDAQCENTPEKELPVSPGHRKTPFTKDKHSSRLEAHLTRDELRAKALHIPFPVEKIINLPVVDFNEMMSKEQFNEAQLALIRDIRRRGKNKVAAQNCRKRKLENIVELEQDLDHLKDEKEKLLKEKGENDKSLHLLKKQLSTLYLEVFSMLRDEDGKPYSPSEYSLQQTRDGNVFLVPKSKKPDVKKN
Chain of Signal transducer and activator of transcription 3 (Homo sapiens) (P40763 whole entry, looked up): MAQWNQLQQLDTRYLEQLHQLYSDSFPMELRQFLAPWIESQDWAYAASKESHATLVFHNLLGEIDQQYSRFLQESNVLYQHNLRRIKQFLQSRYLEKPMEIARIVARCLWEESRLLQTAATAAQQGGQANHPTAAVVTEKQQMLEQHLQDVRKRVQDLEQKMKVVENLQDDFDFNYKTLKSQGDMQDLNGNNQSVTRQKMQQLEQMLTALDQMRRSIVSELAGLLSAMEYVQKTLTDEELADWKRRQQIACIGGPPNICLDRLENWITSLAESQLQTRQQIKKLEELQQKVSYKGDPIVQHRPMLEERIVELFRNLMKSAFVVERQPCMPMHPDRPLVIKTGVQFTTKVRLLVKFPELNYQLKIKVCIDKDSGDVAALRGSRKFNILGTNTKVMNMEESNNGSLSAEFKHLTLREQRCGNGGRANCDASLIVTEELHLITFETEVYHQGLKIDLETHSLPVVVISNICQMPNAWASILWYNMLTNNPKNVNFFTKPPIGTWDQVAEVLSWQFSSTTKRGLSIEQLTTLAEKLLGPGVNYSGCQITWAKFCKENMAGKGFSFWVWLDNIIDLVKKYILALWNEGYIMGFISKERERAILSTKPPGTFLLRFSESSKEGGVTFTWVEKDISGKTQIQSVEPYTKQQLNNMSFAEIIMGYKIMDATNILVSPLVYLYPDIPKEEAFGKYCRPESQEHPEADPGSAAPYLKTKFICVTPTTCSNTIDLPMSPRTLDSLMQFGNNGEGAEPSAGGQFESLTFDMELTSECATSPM
Chain of Nuclear factor NF-kappa-B p105 subunit (Homo sapiens) (P19838 whole entry, looked up): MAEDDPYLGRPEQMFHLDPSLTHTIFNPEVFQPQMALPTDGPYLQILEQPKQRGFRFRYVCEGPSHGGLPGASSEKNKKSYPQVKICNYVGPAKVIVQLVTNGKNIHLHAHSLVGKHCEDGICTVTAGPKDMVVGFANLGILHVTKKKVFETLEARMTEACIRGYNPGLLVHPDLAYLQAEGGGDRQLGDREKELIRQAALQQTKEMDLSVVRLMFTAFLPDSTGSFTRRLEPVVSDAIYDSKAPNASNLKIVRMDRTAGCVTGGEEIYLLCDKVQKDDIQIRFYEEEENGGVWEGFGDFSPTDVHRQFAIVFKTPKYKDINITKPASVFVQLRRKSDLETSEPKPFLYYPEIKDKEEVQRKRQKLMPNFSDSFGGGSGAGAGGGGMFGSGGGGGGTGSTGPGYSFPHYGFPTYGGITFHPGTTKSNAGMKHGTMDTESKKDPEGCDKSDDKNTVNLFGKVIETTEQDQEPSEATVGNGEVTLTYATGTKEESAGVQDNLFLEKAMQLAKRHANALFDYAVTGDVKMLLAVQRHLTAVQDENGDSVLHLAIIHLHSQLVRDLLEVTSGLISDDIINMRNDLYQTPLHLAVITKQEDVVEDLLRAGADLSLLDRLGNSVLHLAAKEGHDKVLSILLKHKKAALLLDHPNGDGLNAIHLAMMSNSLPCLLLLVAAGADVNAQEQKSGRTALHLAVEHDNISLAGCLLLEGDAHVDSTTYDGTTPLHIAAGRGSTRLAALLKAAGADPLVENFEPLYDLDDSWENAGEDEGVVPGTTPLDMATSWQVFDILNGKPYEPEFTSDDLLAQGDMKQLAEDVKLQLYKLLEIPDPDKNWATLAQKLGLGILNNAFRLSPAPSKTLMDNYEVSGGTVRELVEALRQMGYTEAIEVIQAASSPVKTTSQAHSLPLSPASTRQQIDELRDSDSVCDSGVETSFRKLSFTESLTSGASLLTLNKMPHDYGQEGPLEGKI

CCCOC(=O)c1cc(O)c(O)c(O)c1
outcome [1]: inactive | outcome [2]: inactive | outcome [3]: inactive | outcome [4]: inactive | outcome [5]: inactive | outcome [6]: inactive | outcome [7]: inactive | outcome [8]: inactive | AC50 [9]: 31.4 µM (active) | outcome [10]: inactive | outcome [11]: inactive | outcome [12]: inactive | outcome [13]: inactive | outcome [14]: inactive | outcome [15]: inactive | outcome [16]: inactive | outcome [17]: inactive

Clc1cc(Cl)c2c(c1)N=C1CCCCCN1C2
outcome [1]: inactive | outcome [18]: inactive | outcome [2]: inactive | outcome [3]: inactive | outcome [4]: inactive | outcome [5]: inactive | outcome [19]: inactive | outcome [6]: inactive | outcome [7]: inactive | outcome [8]: inactive | AC50 [9]: 12.6 µM (active) | outcome [10]: inactive | outcome [11]: inactive | outcome [12]: inactive | outcome [13]: inactive | outcome [14]: inactive | outcome [15]: inactive | outcome [16]: inactive | outcome [17]: inactive

O=c1ccc2ccccc2o1
outcome [1]: inactive | outcome [18]: inactive | outcome [2]: inactive | outcome [3]: inactive | outcome [4]: inactive | outcome [5]: inactive | outcome [19]: inactive | outcome [6]: inactive | outcome [7]: inactive | outcome [8]: inactive | outcome [9]: inactive | outcome [10]: inactive | outcome [11]: inactive | outcome [12]: inactive | outcome [13]: inactive | outcome [14]: inactive | outcome [15]: inactive | outcome [16]: inactive | outcome [17]: inactive
